Assay results: PubChem BioAssay (EPA / NIEHS)
Several values for one entry are separate records, joined by “and”; a condition that tells them apart may be missing. Equal entries are not always repeated. The source holds several records for some structures; these can differ, active in one and inactive in another. Activity calls are given as the source filed them. The calls were made as follows: active = hit-call score of the fitted dose curve at least 0.9, where 1 is the maximum; inactive = score below 0.9.

What was measured:
[1] = read-out: Tissue plasminogen activator (tPA), PLAT (gene 5327); assay: BSK_BE3C_tPA: BioMAP Diversity Plus: BE3C Assay for Tissue plasminogen activator (tPA) Biomarker Activity (AID 2283041); conditions: primary human bronchial epithelial cells; actives raise or lower the signal;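 as to outcome: tPA level quantified by ELISA one day after compound addition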
Outline: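 Gain- or loss-of-signal in tPA, measured by ELISA, derived by bidirectional fitting against DMSO. Cells: human primary bronchial epithelial; read at 24 h after chemical dosing.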

[2] = read-out: Interleukin-8 (IL8), CXCL8 (gene 3576); assay: BSK_CASM3C_IL8: BioMAP Diversity Plus: CASM3C Assay for Interleukin-8 (IL8) Biomarker Activity (AID 2283042); conditions: primary human coronary artery smooth muscle cells; actives raise or lower the signal;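 also: IL-8 protein level quantified by ELISA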
[3] = read-out: Human Leukocyte Antigen - DR isotype (HLADR), HLA-DRA (gene 3122); assay: BSK_CASM3C_HLADR: BioMAP Diversity Plus: CASM3C Assay for Human Leukocyte Antigen - DR isotype (HLADR) Biomarker Activity (AID 2283043); conditions: primary human coronary artery smooth muscle cells; actives raise or lower the signal;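 also: cell-surface HLA-DR protein level quantified by ELISA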
[4] = read-out: Macrophage colony-stimulating factor (MCSF), CSF1 (gene 1435); assay: BSK_CASM3C_MCSF: BioMAP Diversity Plus: CASM3C Assay for Macrophage colony-stimulating factor (MCSF) Biomarker Activity (AID 2283044); conditions: primary human coronary artery smooth muscle cells; actives raise or lower the signal;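 also: M-CSF protein amount quantified by ELISA after 24 h exposure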
[5] = read-out: Low-density lipoprotein receptor (LDLR), LDLR (gene 3949); assay: BSK_CASM3C_LDLR: BioMAP Diversity Plus: CASM3C Assay for Low-density lipoprotein receptor (LDLR) Biomarker Activity (AID 2283045); conditions: primary human coronary artery smooth muscle cells; actives raise or lower the signal;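 also: LDLR protein level on the cell surface quantified by ELISA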
[6] = read-out: Monocyte Chemoattractant Protein-1 (MCP1), CCL2 (gene 6347); assay: BSK_CASM3C_MCP1: BioMAP Diversity Plus: CASM3C Assay for Monocyte Chemoattractant Protein-1 (MCP1) Biomarker Activity (AID 2283046); conditions: primary human coronary artery smooth muscle cells; actives raise or lower the signal;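 also: MCP-1 level quantified by ELISA 24 h after dosing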
[7] = BSK_CASM3C_Proliferation: Cell Proliferation Assessment in the BioMAP Diversity Plus: CASM3C Assay (AID 2283047); conditions: primary human coronary artery smooth muscle cells;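 also: sulforhodamine B total protein stain as relative cell number at 560 nm; sub-confluent cells exposed 48 h before staining; fitted both ways against DMSO so gain or loss of cell number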
[8] = read-out: Monokine induced gamma interferon (MIG), CXCL9 (gene 4283); assay: BSK_CASM3C_MIG: BioMAP Diversity Plus: CASM3C Assay for Monokine induced gamma interferon (MIG) Biomarker Activity (AID 2283048); conditions: primary human coronary artery smooth muscle cells; actives raise or lower the signal;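 also: MIG protein level measured by ELISA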
[9] = read-out: serum amyloid A (SAA), SAA1 (gene 6288); assay: BSK_CASM3C_SAA: BioMAP Diversity Plus: CASM3C Assay for serum amyloid A (SAA) Biomarker Activity (AID 2283049); conditions: primary human coronary artery smooth muscle cells; actives raise or lower the signal;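 also: SAA protein level quantified by ELISA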
[10] = BSK_CASM3C_SRB: Viability Assessment in the BioMAP Diversity Plus: CASM3C Assay (AID 2283050); conditions: primary human coronary artery smooth muscle cells;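 also: total protein by SRB staining as cytotoxicity measure in parallel cultures; cells exposed to compound for 24 h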

Compound	AC50 [1]	outcome [2]	outcome [3]	outcome [4]	AC50 [5]	outcome [6]	AC50 [7]	outcome [8]	outcome [9]	AC50 [10]	outcome [1]	outcome [5]	outcome [7]	outcome [10]	AC50 [3]	AC50 [2]	AC50 [4]	AC50 [6]	AC50 [8]	AC50 [9]
O=C(OC1CCCCC1)c1ccccc1C(=O)OC1CCCCC1	8.39 µM (active)	inactive	inactive	inactive	34.2 µM (active)	inactive	33.4 µM (active)	inactive	inactive	20.9 µM (active)	–	–	–	–	–	–	–	–	–	–
C=CC(=O)OCCCCCC(C)C	–	inactive	inactive	inactive	–	inactive	–	inactive	inactive	–	inactive	inactive	inactive	inactive	–	–	–	–	–	–
Cc1ccccc1N	–	inactive	inactive	inactive	–	inactive	–	inactive	inactive	–	inactive	inactive	inactive	inactive	–	–	–	–	–	–
COC(=O)c1sccc1S(=O)(=O)NC(=O)Nc1nc(C)nc(OC)n1	–	inactive	inactive	inactive	–	inactive	–	inactive	inactive	–	inactive	inactive	inactive	inactive	–	–	–	–	–	–
COC[C@H](C)N(C(=O)CCl)c1c(C)csc1C	–	inactive	inactive	inactive	–	inactive	–	inactive	inactive	–	inactive	inactive	inactive	inactive	–	–	–	–	–	–
CCNc1nc(NC(C)(C)C)nc(SC)n1	–	inactive	inactive	inactive	–	inactive	–	inactive	inactive	–	inactive	inactive	inactive	inactive	–	–	–	–	–	–
ClCC(Cl)CCl	–	inactive	inactive	inactive	–	inactive	–	inactive	inactive	–	inactive	inactive	inactive	inactive	–	–	–	–	–	–
O=C(O)C(F)(F)C(F)(F)C(F)(F)C(F)(F)C(F)(F)C(F)(F)C(F)(F)C(F)(F)C(F)(F)C(F)(F)F	7.65 µM (active) and 5.33 µM (active)	inactive	inactive	inactive	–	inactive	–	inactive	inactive	–	inactive	inactive	inactive	inactive	19.1 µM (active)	–	–	–	–	–
CCC(C)(C)c1ccc(O)c(C(C)(C)CC)c1	26.6 µM (active)	–	–	–	33.8 µM (active)	–	14.3 µM (active)	–	–	13 µM (active)	–	–	–	–	16.4 µM (active)	38.7 µM (active)	28.9 µM (active)	34.6 µM (active)	35.8 µM (active)	30 µM (active)
CCOP(=S)(OCC)SCSP(=S)(OCC)OCC	–	inactive	inactive	inactive	–	inactive	–	inactive	inactive	–	inactive	inactive	inactive	inactive	–	–	–	–	–	–
ClC1=C(Cl)[C@]2(Cl)[C@H]3[C@H]([C@H]4C=C[C@H]3C4)[C@@]1(Cl)C2(Cl)Cl	–	inactive	–	inactive	–	inactive	8.26 µM (active)	inactive	inactive	–	inactive	inactive	–	inactive	5.83 µM (active)	–	–	–	–	–
O=Cc1cccc(Oc2ccccc2)c1	–	inactive	inactive	inactive	–	inactive	–	inactive	inactive	–	inactive	inactive	inactive	inactive	–	–	–	–	–	–
OCc1ccco1	–	inactive	inactive	inactive	–	inactive	–	inactive	inactive	–	inactive	inactive	inactive	inactive	–	–	–	–	–	–
Cn1sc(Cl)cc1=O	–	inactive	inactive	inactive	–	inactive	6.81 µM (active)	inactive	inactive	–	inactive	inactive	–	inactive	–	–	–	–	–	–
COP(=S)(OC)Oc1c(Cl)cc(C)cc1Cl	–	–	inactive	inactive	–	inactive	20 µM (active)	inactive	inactive	–	inactive	inactive	–	inactive	–	0.213 µM (active)	–	–	–	–
C[C@@H]1C[C@@H]([C@H](O)CC2CC(=O)NC(=O)C2)C(=O)[C@@H](C)C1	2.91 µM (active)	–	–	–	0.791 µM (active)	–	1.63 µM (active)	–	inactive	8.63 µM (active)	–	–	–	–	1.84 µM (active)	6.03 µM (active)	4.28 µM (active)	9.46 µM (active)	1.78 µM (active)	–
CC1(C)Cc2cccc(O)c2O1	–	inactive	inactive	inactive	–	inactive	–	inactive	inactive	–	inactive	inactive	inactive	inactive	–	–	–	–	–	–

Compound	AC50 [1]	outcome [2]	outcome [3]	outcome [4]	AC50 [5]	outcome [6]	AC50 [7]	outcome [8]	outcome [9]	AC50 [10]	outcome [1]	outcome [5]	outcome [7]	outcome [10]	AC50 [3]	AC50 [2]	AC50 [4]	AC50 [6]	AC50 [8]	AC50 [9]
CCOP(=S)(OCC)SCCS(=O)(=O)CC	–	inactive	inactive	inactive	–	inactive	–	inactive	inactive	–	inactive	inactive	inactive	inactive	–	–	–	–	–	–
CCOP(=S)(OCC)Oc1nc(Cl)c(Cl)cc1Cl	–	inactive	inactive	inactive	–	inactive	–	inactive	inactive	–	inactive	inactive	inactive	inactive	–	–	–	–	–	–
CC(C)(C)CC(C)(C)c1ccc(O)cc1	13.2 µM (active)	–	–	–	16 µM (active)	–	10.1 µM (active)	–	–	13.7 µM (active)	–	–	–	–	11.2 µM (active)	30.3 µM (active)	11.3 µM (active)	11.9 µM (active)	26.4 µM (active)	10.7 µM (active)
CC(C)CCCCCCOC(=O)c1ccccc1C(=O)OCCCCCCC(C)C	–	inactive	inactive	inactive	–	inactive	–	inactive	inactive	–	inactive	inactive	inactive	inactive	–	–	–	–	–	–
CCCCCCCCC(=O)NCc1ccc(O)c(OC)c1	–	inactive	–	inactive	–	inactive	20 µM (active)	inactive	inactive	–	inactive	inactive	–	inactive	32.3 µM (active)	–	–	–	–	–
O=[N+]([O-])c1ccc2c3c(cccc13)CC2	–	inactive	inactive	inactive	–	inactive	–	inactive	inactive	–	inactive	inactive	inactive	inactive	–	–	–	–	–	–
CCSC(C)CC1CC(=O)C(C(CC)=NOC/C=C/Cl)=C(O)C1 (stereo not given)	–	inactive	inactive	inactive	–	inactive	–	inactive	inactive	–	inactive	inactive	inactive	inactive	–	–	–	–	–	–
CCC(=O)C(CC(C)N(C)C)(c1ccccc1)c1ccccc1 (stereo not given)	–	inactive	inactive	inactive	–	inactive	–	inactive	inactive	–	inactive	inactive	inactive	inactive	–	–	–	–	–	–
COP(=S)(OC)Oc1cc(Cl)c(Cl)cc1Cl	–	inactive	–	–	–	inactive	29.3 µM (active)	inactive	–	–	inactive	inactive	–	inactive	20 µM (active)	–	3.97 µM (active)	–	–	20 µM (active)
CC(=O)[O][Hg][c]1ccccc1	0.537 µM (active)	–	–	–	0.148 µM (active)	–	0.148 µM (active)	–	–	0.148 µM (active)	–	–	–	–	0.58 µM (active)	3.6 µM (active)	0.816 µM (active)	0.394 µM (active)	2.05 µM (active)	0.47 µM (active)
COc1cc(-c2ccc(N)c(OC)c2)ccc1N	–	inactive	inactive	inactive	–	inactive	15 µM (active)	inactive	inactive	–	inactive	inactive	inactive	inactive	–	–	–	–	–	–
O=C(O)CCC(F)(C(F)(F)F)C(F)(F)F	–	inactive	inactive	inactive	–	inactive	–	inactive	inactive	–	inactive	inactive	inactive	inactive	–	–	23.9 µM (active)	–	–	17.9 µM (active)
C[C@]12CCC(=O)C[C@@H]1CC[C@@H]1[C@@H]2CC[C@]2(C)[C@@H](O)CC[C@@H]12	–	inactive	inactive	inactive	–	inactive	–	inactive	inactive	–	inactive	inactive	inactive	inactive	–	–	–	–	–	–
CCOP(=S)(OCC)Oc1ccc(S(C)=O)cc1 (stereo not given)	–	inactive	inactive	inactive	–	inactive	–	inactive	inactive	–	inactive	inactive	inactive	inactive	–	–	–	–	–	–
CC(C)c1ccc(CO)cc1	–	inactive	inactive	inactive	–	inactive	–	inactive	inactive	–	inactive	inactive	inactive	inactive	–	–	–	–	–	–
Nc1ccc(-c2ccc(N)c(Cl)c2)cc1Cl	–	inactive	inactive	inactive	–	inactive	–	inactive	inactive	–	inactive	inactive	inactive	inactive	–	–	–	–	–	–
